From PubChem
A selection: hits, their analogues and other compounds. The true share with any hit is near 4.1%.
FBA Mtb inh – inhibits M. tuberculosis FBA enzyme; P9WQA3; purified M. tuberculosis FBA, fluorescence read-out; inhibition, % at 1 µM; 2.3% of 360,000 active;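 further: 0% = vehicle and 100% = reference inhibitor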
Target sequence (P9WQA3 whole entry, looked up): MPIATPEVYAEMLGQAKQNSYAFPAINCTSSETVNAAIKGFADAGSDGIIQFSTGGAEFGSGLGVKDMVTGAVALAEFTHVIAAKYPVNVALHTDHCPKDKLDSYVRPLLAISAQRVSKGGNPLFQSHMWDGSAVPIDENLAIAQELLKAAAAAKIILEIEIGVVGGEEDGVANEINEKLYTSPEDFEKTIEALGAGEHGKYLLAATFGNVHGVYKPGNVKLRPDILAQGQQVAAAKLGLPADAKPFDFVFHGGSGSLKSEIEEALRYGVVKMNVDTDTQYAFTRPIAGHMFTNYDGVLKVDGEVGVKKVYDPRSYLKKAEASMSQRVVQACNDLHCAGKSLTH
BH1578 lux ind – inducers of Vibrio cholerae quorum light production without autoinducers; 0.16% of 350,000 active; V. cholerae BH1578 lux reporter, luminescence, 6 h; activation, % at 18.7 µM; in the data active means activation mostly above about 9.7%, no sharp cut-off
Rv3671c inh – inhibits the M. tuberculosis serine protease Rv3671c. inhibition, % at 5.96 µM. 0.048% of 320,000 active. P9WHR9; in the data active means inhibition above about 38%;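 further: extracellular domain of Rv3671c used as enzyme; 0% = enzyme with DMSO and 100% = no enzyme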
Mtb UGM inh – blocks M. tuberculosis UGM enzyme; P9WIQ1; purified UGM, fluorescence polarization probe displacement; inhibition, % at 10 µM; 0.06% of 320,000 active; AID 504406; in the data active means inhibition above about 10%, passing the limit was not always enough
GDH-TPI counter-1 – GDH-TPI coupled enzyme inhibition counter-screen | GDH-TPI coupled enzyme counterscreen, NADH absorbance | inhibition, % at 4.8 µM | 1.2% of 360,000 active; in the data active means inhibition above about 30%;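 further: 0% = DMSO wells and 100% = wells lacking the enzyme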
RecA intein inh – inhibitors of M. tuberculosis RecA intein splicing; P9WHJ3; cell-free RecA intein splicing, fluorescence; inhibition, % (no concentration beside the values); 0.75% of 290,000 active; in the data active means inhibition above about 30%;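 further: 0% = vehicle wells and 100% = reference inhibitor control wells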
Mtb FBA confirm – Mtb FBA inhibition, confirmed; 78% of 5,600 active; shares compounds with FBA Mtb inh; inhibition, % at 1 µM; purified M. tuberculosis FBA, fluorescence read-out;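 further: 0% = vehicle wells and 100% = reference inhibitor wells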
GDH-TPI counter-2 – inhibits GDH-TPI coupling enzymes, flagging Mtb FBA hits. shares compounds with FBA Mtb inh. GDH-TPI coupled enzyme counterscreen, fluorescence. inhibition, % at 1 µM. 81% of 5,600 active; in the data active means inhibition above about 10%
GDH-TPI dose – counter-screen for M. tuberculosis FBA inhibitors: GDH-TPI dose response | shares compounds with FBA Mtb inh | GDH-TPI coupled enzyme assay, fluorescence, artifact counterscreen | IC50, µM | 79% of 170 active | AID 652145; call rule not given here
* marks the source's active call; other numbers are inactive results; i = inactive; . = no result shown; + = active, no number. Unless noted, no stated cut-off is given here; in the data, active means inhibition above about 27%; inactive means the rest.

SMILES	FBA Mtb inh	BH1578 lux ind	Rv3671c inh	Mtb UGM inh	GDH-TPI counter-1	RecA intein inh	Mtb FBA confirm	GDH-TPI counter-2	others
COc1ccc(-c2cn3cccnc3n2)cc1NC(=O)c1cccs1	18.4	-0.3	-2.7	-5.3	19.2	0.6	.	.
N=c1oc2cc(O)ccc2cc1C(=O)Nc1ccc(Cl)cc1	102.8*	-0.3	6.9	-1.0	10.2	i	+	+
Cc1ccc(N2CC(C(=O)NCCS(=O)(=O)N3CCN(c4ccc(F)cc4)CC3)CC2=O)cc1 (stereo unspecified)	-1.4	-0.5	-1.8	-0.8	-3.4	0.1	.	.
CCC1CCCN1Cn1cnc2c([nH]c3ccc(OC)cc32)c1=O (stereo unspecified)	53.7*	-0.8	0.2	3.3	9.9	1.3	94.3*	74.0*
COc1ccc(C(CNC(=O)c2ccc(-n3cnnn3)cc2)N2CCOCC2)cc1 (stereo unspecified)	43.2*	i	-11.8	2.8	5.3	2.2	174.9*	152.8*
CSC1=NSC2=NC(=O)/C(=C\c3ccc(OC(=O)c4ccco4)cc3)C(=N)N12	0.9	-0.3	-18.2	1.6	11.8	-0.2	.	.
Cc1cc(=O)oc2cc(OCC(=O)N3CCCC3)ccc12	40.7*	-0.7	7.9	-4.2	1.6	.	13.1	5.3	GDH-TPI dose=5.29*
Cc1ccc(-n2c(O)c(C=Nc3cc(C)on3)c3ccccc3c2=O)c(C)c1	46.6*	-0.3	-22.5	-1.3	6.9	-10.8	+	+
CCc1ccc(/C=C2\Oc3cc(OS(C)(=O)=O)ccc3C2=O)cc1	4.2	3.0	-7.9	-2.1	5.2	1.2	.	.
COc1cccc(N2CCN(C(=O)c3ccc(Cl)c(S(=O)(=O)N4CCCCCC4)c3)CC2)c1	-1.8	-0.3	.	.	2.6	.	.	.
CCOC(=O)c1c(NC(=O)COC(=O)c2nccnc2N)sc2c1CCC2	45.1*	i	-4.1	0.3	13.1	.	123.6*	93.0*
CC(COc1ccccc1)OC(=O)Nc1ccccc1 (stereo unspecified)	-0.4	i	.	.	-8.8	.	.	.
CC1=CC2=NC(=O)CC(C)(C(=O)N(CC(=O)NC3CCCC3)Cc3ccccc3)N2C=C1 (stereo unspecified)	69.1*	-0.3	-0.9	-1.4	8.0	-2.7	9.4	4.1
Cc1cc(OC(C)C(=O)NCCN2CCOCC2)c2c(C)cc(=O)oc2c1 (stereo unspecified)	32.6*	-0.4	0.9	1.9	-2.7	-0.2	75.5*	63.6*
Cc1cc(C)c(NC(=O)Cn2c([N+](=O)[O-])cnc2C)c(C)c1	1.9	i	2.5	-1.8	15.5	1.4	.	.
CCOC(=O)c1c(C)[nH]c2cc(Br)c(OC)cc12	0.1	-0.4	-5.3	1.8	2.9	-3.6	.	.
CCCC1(c2ccccc2)NC(=O)NC1=O (stereo unspecified)	0.5	-1.5	5.2	-1.1	-3.0	3.1	.	.
CC(O)c1nc2ccccc2n1C(C)c1ccccc1 (stereo unspecified)	1.6	0.0	4.2	0.3	-4.9	0.1	.	.
CCn1cc(C2C(C(=O)Nc3cc(C)ccn3)=C(C)NC3=C2C(=O)CC(C)(C)C3)c(C)n1 (stereo unspecified)	52.0*	i	-10.5	1.8	7.6	-20.3	104.2*	84.5*
CCOc1ccc(S(=O)(=O)NCC2CCCO2)c2cccnc12 (stereo unspecified)	28.0*	-11.1	-3.5	2.8	1.3	6.2	+	+
COc1ccc(NC(=O)C2CCCN(CCCc3ccccc3)C2)cc1OCC(C)C (stereo unspecified)	0.3	-0.6	16.5	1.8	18.4	-1.5	.	.
CCS(=O)(=O)C1=NN2C(=N)/C(=C\c3ccc(OS(=O)(=O)c4ccccc4)c(OC)c3)C(=O)N=C2S1	.	.	-21.6	-1.1	.	10.4	.	.
CC[C@H](C)[C@H](NC(=O)OCc1ccccc1)C(=O)OCC(=O)Nc1ccc(N2CCOCC2)cc1	-0.8	i	-0.7	-0.2	-1.4	0.3	.	.
COc1ccccc1N1CC(C(=O)Nc2ccc(C)c(S(=O)(=O)N3CCOCC3)c2)CC1=O (stereo unspecified)	-0.8	i	3.7	3.8	-1.3	.	.	.
Cc1cccc2c1-c1sc(C(=O)Nc3nccs3)cc1CO2	42.0*	-0.3	-25.6	-0.4	2.4	-2.8	1.4	-1.2
Brc1c(CSc2nc3ccccc3o2)nc2ncccn12	62.6*	-5.9	-1.1	-0.5	12.3	-1.8	63.4*	42.9*
